Measurements taken from PubChem BioAssay AID720560 (Broad Institute, 2013).
Potency and affinity values are given separately. Results filed as inconclusive are left out.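 Rule for the calls: active = signal drop whose fitted half-maximal concentration is at most twice the top valid dose; inconclusive = flat moderate drop between 30 and 70 percent, or an unreliable fit; inactive = the rest.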

assay: inhibitors of HRE-driven luciferase expression, dose response, ARNT-TACC3 inhibitor project, HeLa cells, luminescence, dry powder samples, 2158-08 (AID 720560); conditions: HeLa 3xHRE-luciferase reporter; series mostly up to 60 µM; activity change, negative = inhibition: at the top concentration

Activity change, negative = inhibition, inactive:
Cc1ccc(C(=O)Nc2nc(-c3ccccn3)cs2)cc1S(=O)(=O)N1CCOCC1 46.9% [at 30 µM]
O=C(CSc1ccc(-c2ccccn2)nn1)Nc1ccccc1 25.6% [at 30 µM]
O=C(CSc1ccc(-c2ccccn2)nn1)N1CCCC1 101%
Cc1c(C(=O)N(C)C)sc2nc(-c3ccccn3)[nH]c(=O)c12 38.4%
Cc1nnc(NC(=O)c2ccc(S(=O)(=O)N3CCCCC3)cc2)o1 -28.6%
O=C(Nc1nnc(C2=COCCO2)o1)c1ccc(S(=O)(=O)N2CCCCC2)cc1 48.6%
CC1CCN(S(=O)(=O)c2ccc(C(=O)Nc3nnc(-c4ccccn4)o3)cc2)CC1 52.4%
C=CC1=C(C(=O)O)N2C(=O)[C@@H](NC(=O)/C(=N\O)c3csc(N)n3)[C@H]2SC1 (stereo in doubt) -8.92%
O=C(CSc1ccc(-c2ccccn2)nn1)NC1CCCCC1 49.1%
CC1CCN(S(=O)(=O)c2ccc(C(=O)Nc3nnc(-c4ccno4)o3)cc2)CC1 17.4%
